An excerpt weighted towards active compounds, which were near 0.97% of everything screened.
Epigenetic derep: regulators of epigenetic silencing causing reporter derepression in mouse cells; Potency, µM (highest dose often 53.9 µM), hits mostly activators; 280,000 tested, 0.2% active; murine LDR cells, GFP reporter derepression, 30 h; also: nearly all actives have a fitted effect of over 60% in size
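Murine LDR cells carrying a silenced, genomically integrated CMV-driven GFP reporter were exposed to compound for 30 hours at 37 C. After PBS washes, GFP-positive cells (20–120 um objects) were counted by laser-scanning microplate cytometry.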
Mm-Cpn inhibitor: blocks the Methanococcus maripaludis chaperonin Mm-Cpn | purified Mm-Cpn ATPase, ADP Transcreener TR-FRET | Potency, µM (highest dose often 76.9 µM), usual class: inhibitors | 330,000 tested, 0.031% active | AID 504842; also: nearly all actives have a fitted effect of over 80% in size
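Compound-treated chaperonin, 25 nM final, turns over 10 uM ATP at 37°C for 30 min following a 10 min preincubation; ADP generated competes with ADP-d2 for Eu-cryptate antibody, lowering FRET.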
uPA generation: cell surface uPA generation inhibition | Potency, µM (series often up to 38.3 µM), usual class: inhibitors | 330,000 tested, 0.31% active | cell surface uPA generation assay, qHTS; active = well fitted inhibition curve with a large enough effect; inconclusive = small, poorly fitted or top-dose-only effect; inactive = no such curve, though single readings can be large or run the other way; tested in mouse RAW 264.7 cells; also: nearly all actives have a fitted effect of over 55% in size
pAkt inh: inhibitors of Akt phosphorylation; Neuro2A IGF-stimulated pAkt S473 HTRF, 20 min; active compounds read low; activity change, % for hits at 50 µM; 360,000 tested, 0.32% active; AID 651550; in the data active = activity change below about -80%; inconclusive = mostly about -51% to -80%
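Neuro2A cells in DMEM with 0.5% FBS, overnight at 37 deg C, given compound at single 50 µM final, then IGF (6 nM final) for 20 min at 37 deg C. Lysed; phospho-Akt Ser473 by HTRF after 24 h, 665/615 ratio.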
CCT modulator: changes cytosolic chaperonin activity | purified chaperonin ATPase assay, HTRF ADP detection, 30 min | activity change, % (test concentration not listed), hits read low | 360,000 tested, 0.3% active | AID 651819; in the data active = activity change below about -30%
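Nucleotide hydrolysis assay: TRiC at 20–40 nM final (set by batch activity) with 10 uM ATP, 30 min at 37 °C, in presence of 76 uM compound. Detection by competitive ADP HTRF, 30 min ambient.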
MBNL1 CUG block: blocks human MBNL1 binding to CUG repeat RNA. 280,000 tested, 0.036% active. Potency, µM (doses to about 57.5 µM), hits mostly inhibitors. Q9NR56. TR-FRET MBNL1-His/biotin-(CUG)12 binding, 665/545 ratio; active = well fitted inhibition curve with a large enough effect in the signal ratio, with a control signal flat, not every such curve was filed as active; inconclusive = small, poorly fitted or top-dose-only effect, or effect the other way, or a change in a side signal; inactive = no such curve, though single readings can be large or run the other way; the % refers to the signal ratio
Target sequence (Q9NR56 whole entry, looked up): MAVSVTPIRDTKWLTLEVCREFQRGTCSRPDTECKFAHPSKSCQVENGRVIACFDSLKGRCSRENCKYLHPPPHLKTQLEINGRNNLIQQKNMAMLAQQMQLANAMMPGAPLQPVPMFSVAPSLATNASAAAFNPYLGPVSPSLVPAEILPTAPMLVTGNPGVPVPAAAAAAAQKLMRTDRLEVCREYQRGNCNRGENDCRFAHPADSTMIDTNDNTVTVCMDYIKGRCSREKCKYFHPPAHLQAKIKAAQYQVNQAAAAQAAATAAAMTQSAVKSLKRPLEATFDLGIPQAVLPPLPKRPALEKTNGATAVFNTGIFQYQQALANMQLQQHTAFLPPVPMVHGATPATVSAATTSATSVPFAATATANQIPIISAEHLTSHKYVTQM
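Inhibition of protein-RNA binding appears as loss of TR-FRET between terbium anti-His antibody on MBNL1-His and streptavidin-XL665 on biotin-(CUG)12. Activity is normalized to buffer-only and uninhibited-complex controls.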
Numbers stand for hits; 0 = inactive; ? = inconclusive; - = no result shown. Unless noted, calls follow the shape of the dose curve; as a rule, active = well fitted curve in the direction sought with a large enough effect; inconclusive = small, poorly fitted or top-dose-only effect, or another doubt; inactive = no such curve, though single readings can be large; an effect the other way counts as inactive or inconclusive.

SMILES	Epigenetic derep	Mm-Cpn inhibitor	uPA generation	pAkt inh	CCT modulator	MBNL1 CUG block
CCCSc1nc(N)c(C#N)c(-c2ccc(C)cc2)c1C#N	0	?	0	-91%	0	?
CC(C)CC(C(=O)O)C(C)CC(=O)Nc1ccn(-c2ccccc2)n1 (stereo not given)	0	0	0	-108%	0	0
Clc1ccc(-c2cn3ccccc3n2)cc1	-	0	8.9µM	0	0	0
O=C(CCl)Nc1ccc(N=Nc2ccccc2)cc1	0	0	14µM	0	0	-
CCOC(=O)C(=O)NCC(c1cccnc1)N1CCN(c2ccccc2)CC1 (stereo not given)	0	-	-	-	-	-
CC(C)c1ccc(C2NC(C(=O)O)CS2)cc1 (stereo not given)	0	0	0	-105%	0	0
CCOC(=O)COc1cccc2c(=O)n(CC(=O)NCc3ccccc3)ccc12	0	0	0.2µM	0	0	0
CC(C)(CO)[C@H](O)C(=O)NCCCO	0	-	-	-	-	-
Cc1cc(C(=O)COC(=O)c2cccnc2Cl)c(C)n1C	-	0	8.9µM	0	0	-
Cc1cccc(-c2cc3nc(C)cc(NCCCN(C)C)n3n2)c1	0	0	0	-	0	0
COCc1ccc(O)c2ncccc12	4.5µM	0	0	0	0	0
COc1nn(CC(=O)N2N=C(C)CC2(O)C(F)F)cc1[N+](=O)[O-] (stereo not given)	0	0	0	-90%	0	0
Cc1ccc(-c2cc(C(=O)OC3CCOC3=O)c3ccccc3n2)c(C)c1 (stereo not given)	0	0	0	0	0	0
Cc1cccc(OCc2nnc(N)s2)c1C	0	0	0	-120%	0	0
O=C(CSc1nnc(-c2ccncc2)o1)Nc1cc(F)ccc1F	-	0	0	0	-119	-
OCC1(CCc2ccccc2)CCN(Cc2cc(F)ccc2-n2cccn2)CC1	0	0	0	0	0	0
CC(=O)Nc1ccc(S(=O)(=O)NN=CCCc2ccccc2)cc1	-	-	0	0	0	-
COC(=O)c1nn(-c2ccccc2)c(Sc2ccccc2)c1/C=N/O	0	0	0	-107%	0	0
CC(=O)N1CCOc2ccc(S(=O)(=O)N3CCN(c4cc(C)ccc4C)CC3)cc21	-	0	0	0	0	0
CC1CCN(CCNC(=O)C2CCN(S(=O)(=O)c3cccc4nsnc34)CC2)CC1	-	0	0	0	0	?
COc1ccc(C)cc1S(=O)(=O)N(CC(=O)NC1CCCC1)c1ccc(F)cc1	-	0	0	0	0	0
COc1cccc(CNc2ncc(C(=O)Nc3cc(OC)c(OC)c(OC)c3)c(C)n2)c1	-	0	5.6µM	0	0	0
Cc1ccc(N(CC(=O)N2CCN(c3ccc(Cl)cc3)CC2)S(=O)(=O)c2c(C)noc2C)cc1	0	-	-	-	-	-
O=C(COC(=O)C1CCC(=O)N1)Nc1ccc(Cl)cc1Cl (stereo not given)	0	0	0	0	0	0
CSc1cccc(NS(=O)(=O)c2cn(C)cn2)c1	-	0	0	-	0	0
SMILES	Epigenetic derep	Mm-Cpn inhibitor	uPA generation	pAkt inh	CCT modulator	MBNL1 CUG block
CC(=O)Nc1ccc(NC(=O)C2Cc3ccccc3N2C(=O)c2ccccc2)cc1 (stereo not given)	0	-	-	-	-	-
CCOc1ccc(-n2c(=O)[nH]cc(C(=O)Nc3ccc(OC)c(OC)c3)c2=O)cc1	0	?	0	0	0	0
Cc1ccc(S(=O)(=O)N2CCCC(C(=O)NCCc3ccc(S(N)(=O)=O)cc3)C2)cc1 (stereo not given)	-	0	0	0	0	0
Cc1cn([C@H]2C[C@H](O)[C@@H](CCC(=O)NCCN3CCCCC3)O2)c(=O)[nH]c1=O	-	0	0	0	0	-
COC(=O)C1=C(C)NC(C)=C(C(=O)OC)C1C1CC=CCC1 (stereo not given)	0	0	0	-130%	0	0
Cc1nn(-c2ccccc2)c(C)c1/C=N/O	0	0	0	-111%	0	0
CCn1cc(/C=C/c2cc[n+](C)cc2)c2ccccc21	-	0	0	0	0	?
COc1ccc(C2CC(c3ccccc3)=NN2C(=S)Nc2ccccc2)cc1 (stereo not given)	0	50µM	0	0	0	0

High-throughput results as filed in PubChem.
